A selection: hits, their analogues and other compounds. The true share with any hit is near 2.9%.
IP6K1 inhibitor = blocks human inositol hexakisphosphate kinase 1 | Q92551 | IP6K1 kinase, ADP-Glo luminescence, 2 h; stronger effect = lower value | activity change, % (series mostly up to about 58 µM) | hit rate 0.81% among 140,000 | AID 1645851; in the data active means activity change below about -25%; further: on the % scale 0 is the no-effect control and ±100 the full control effect
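ADP-Glo luminescence measures ADP made by human IP6K1 during a 2 h RT reaction with ATP/IP6 (mix at 1.3 mM/130 uM); top library doses 57.5 and 19.1 uM final.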
SNCA expr inh = SNCA gene expression inhibition | hit rate 0.17% among 140,000 | Potency, µM (top dose mostly 57.2 µM), inactives show at the highest dose activity change, negative = inhibition, hits mostly inhibitors | HEK-293 SNCA-luciferase knock-in, luminescence, 24 h;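 further: potency means the concentration at half of the fitted maximal effect; plate controls were DMSO cells for no effect and cell-free wells for full effect; nearly all actives have a fitted effect of over 45% in size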
SNCA viab count = counter-screen for SNCA expression inhibitors: cell viability; HEK-293-SNCA-luc viability, GF-AFC fluorescence, 24 h; Potency, µM (series often up to 57.1 µM), for inactives: at the top dose activity change, negative = cytotoxicity, most hits filed as cytotoxic; hit rate 0.12% among 150,000; AID 1671193;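 further: potency means the concentration at half of the fitted maximal effect; 0% = DMSO-treated cells and -100% = medium-only wells without cells; nearly all actives have a fitted effect of over 30% in size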
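Cytotoxicity counterscreen: after 24 h compound treatment of genome-edited SNCA-luciferase HEK-293 cells, live-cell protease substrate GF-AFC read by fluorescence after 30 min; activity scaled between DMSO (0%) and medium-only (-100%), curves Hill-fitted.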
KDM5B inh = inhibitors of human KDM5B histone demethylase; hit rate 2.6% among 220,000; AID 1347165; Q9UGL1; KDM5B demethylase, FDH-coupled NADH fluorescence (FDH is formaldehyde dehydrogenase); Potency, µM (doses to about 57.7 µM), hits mostly inhibitors; further: potency means the concentration at half of the fitted maximal effect; 0% is about no effect; nearly all actives have a fitted effect of over 70% in size
Target sequence (Q9UGL1 whole entry, looked up): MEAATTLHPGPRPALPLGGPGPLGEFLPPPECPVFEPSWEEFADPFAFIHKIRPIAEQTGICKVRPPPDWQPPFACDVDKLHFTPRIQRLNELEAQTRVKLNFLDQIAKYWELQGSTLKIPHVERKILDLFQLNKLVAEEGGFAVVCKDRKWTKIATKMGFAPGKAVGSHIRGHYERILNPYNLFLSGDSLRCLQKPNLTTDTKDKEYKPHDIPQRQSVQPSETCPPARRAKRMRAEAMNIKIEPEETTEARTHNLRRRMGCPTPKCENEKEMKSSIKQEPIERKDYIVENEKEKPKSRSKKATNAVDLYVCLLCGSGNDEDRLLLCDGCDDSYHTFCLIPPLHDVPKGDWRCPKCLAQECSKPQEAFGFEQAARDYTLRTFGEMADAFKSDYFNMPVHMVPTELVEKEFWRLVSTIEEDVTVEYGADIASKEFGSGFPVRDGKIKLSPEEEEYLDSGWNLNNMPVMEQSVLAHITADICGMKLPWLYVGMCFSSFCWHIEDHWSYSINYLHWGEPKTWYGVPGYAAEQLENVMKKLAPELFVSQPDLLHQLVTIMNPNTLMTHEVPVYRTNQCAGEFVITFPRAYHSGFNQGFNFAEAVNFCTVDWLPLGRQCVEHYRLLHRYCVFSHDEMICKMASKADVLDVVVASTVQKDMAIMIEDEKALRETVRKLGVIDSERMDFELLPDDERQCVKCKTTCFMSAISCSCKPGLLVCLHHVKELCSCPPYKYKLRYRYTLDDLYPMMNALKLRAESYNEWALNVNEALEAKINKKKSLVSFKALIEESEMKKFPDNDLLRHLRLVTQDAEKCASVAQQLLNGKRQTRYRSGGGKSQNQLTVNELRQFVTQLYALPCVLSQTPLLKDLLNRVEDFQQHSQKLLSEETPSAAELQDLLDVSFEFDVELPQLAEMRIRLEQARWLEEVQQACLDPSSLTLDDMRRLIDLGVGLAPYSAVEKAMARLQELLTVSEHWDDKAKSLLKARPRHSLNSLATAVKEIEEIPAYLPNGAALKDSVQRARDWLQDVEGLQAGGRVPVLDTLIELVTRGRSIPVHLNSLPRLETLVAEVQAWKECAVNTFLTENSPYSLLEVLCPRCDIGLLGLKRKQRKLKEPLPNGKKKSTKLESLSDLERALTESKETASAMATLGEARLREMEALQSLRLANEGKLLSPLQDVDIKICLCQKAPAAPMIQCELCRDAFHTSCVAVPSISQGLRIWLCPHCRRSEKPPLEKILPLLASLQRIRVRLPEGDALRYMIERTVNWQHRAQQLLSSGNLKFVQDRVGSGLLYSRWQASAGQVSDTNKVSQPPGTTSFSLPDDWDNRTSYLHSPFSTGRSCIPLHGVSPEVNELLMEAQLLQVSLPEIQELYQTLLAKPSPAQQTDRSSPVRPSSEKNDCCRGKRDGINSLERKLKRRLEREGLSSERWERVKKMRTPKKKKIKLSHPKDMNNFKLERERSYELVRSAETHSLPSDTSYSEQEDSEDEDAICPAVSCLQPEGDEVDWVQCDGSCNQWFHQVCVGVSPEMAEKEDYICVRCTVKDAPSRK
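KDM5BΔAP (200 nM final) in 50 mM HEPES pH 7.5, 0.01% Tween-20 was preincubated 10 min at RT with compound over a concentration range. Substrate mix (H3K4me3 12.5 µM, α-KG 25 µM, Fe²⁺, ascorbate, NAD⁺, FDH) was added, and NADH fluorescence change over 30 min gave dose-response curves.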
* hit, by the source's call; i = inactive; ? = inconclusive; . = no result shown; [ ] = another dose, or the depositor's remark. Unless noted, the call rests on the fitted dose curve; in most records, active means well fitted curve in the direction sought with a large enough effect; inconclusive means small, poorly fitted or top-dose-only effect, or another doubt; inactive means no such curve, though single readings can be large; an effect the other way counts as inactive or inconclusive.

SMILES | IP6K1 inhibitor | SNCA expr inh | SNCA viab count | KDM5B inh
COc1ccc(-c2[nH]ncc2CNc2cc(C3CC(O)C3)nc(C)n2)cc1 (centres undefined) | 8.4 | 17.2% | 1.5% | i
O=C(CC1C(=O)NCCN1Cc1ccc(-c2ccccc2)cc1)NCc1ccco1 (centres undefined) | -23.4 | -13.6% | 1.3% | 25.1µM*
CN(C)C[C@@H]1CN(c2ncccn2)C[C@H]1NS(=O)(=O)c1ccc(Cl)cc1 | 18.2 | 13.2% | -13.3% | 28.2µM*
COC(=O)[C@@H]1Cc2c([nH]c3ccccc23)[C@H]2C[C@@H](NCc3cccs3)C[C@@H](c3ccccc3F)N21 | -14.4 | -10.9% | 2.1% | ?
O=C(COc1ccccc1)N1C[C@@H]2C[C@H](C1)c1ccc(-c3cccc(C(F)(F)F)c3)c(=O)n1C2 | 2.7 | 19.3% | -1.4% | 22.4µM*
COc1ccccc1-c1nc(N2CCOCC2)cc2c1CN(Cc1cnn(C)c1)C2=O | 22.8 | 4.3%[87.6 µM] | 1.8%[87.6 µM] | 35.5µM*
N#Cc1cccc(-c2cn3c(n2)N(C(=O)c2ccsc2)CCC3)c1 | 9.8 | 85.1% | 3.1% | 17.8µM*
COc1ccc(C(=O)NCc2nnc3ccc(-c4ccc(C)c(C)c4)nn23)cc1 | -3.2 | 8.4% | -14.9% | 20µM*
C=CCOC(=O)C1=C(C)N=C2SC=C(CC(=O)N3CCCC3)N2C1c1cccc(OC)c1OC (centres undefined) | 13.9 | -13.8% | -11.8% | 28.2µM*
CN1CCN(Cc2ccc(CNCc3ccc(C#N)cc3)cc2)CC1 | . | . | . | i
Cc1nnc2ccc(N3CCCC(NC(=O)c4cccc(C(F)(F)F)c4)C3)nn12 (centres undefined) | -1.1 | . | . | .
COc1ccc(-c2cc3c(=O)n(CCNC(=O)c4ccco4)ccn3n2)cc1 | 5.0 | 26.4% | -8.5% | ?
O=C(NCc1ccnc2[nH]ccc12)c1ccccc1Cl | 10.5 | 8.0%[87.6 µM] | 3.0%[87.6 µM] | 35.5µM*
COCCNC(=O)C1(C)CCc2cnc(NCc3ccccc3)nc21 (centres undefined) | -6.0 | ? | 2.3%[87.6 µM] | 35.5µM*
Cn1c(CCn2ccccc2=O)nc2cc(NS(=O)(=O)c3ccc(Cl)cc3)ccc21 | . | . | . | i
COc1ccc(Cn2c(=O)c(C(=O)NCc3ccc(C(F)(F)F)cc3)nc3cccnc32)cc1 | -2.9 | -19.9% | -6.9% | .
O=C(Nc1ccc(Cl)cc1Cl)c1cccn2nccc12 | -8.4 | 57.1%[87.6 µM] | 5.2%[87.6 µM] | 31.6µM*
Cc1cn2nc(C(=O)Nc3ccc4c(c3)OCCO4)cc2c(N2CCSCC2)n1 | 12.3 | -12.0% | -6.0% | 31.6µM*
Cc1ccc(C(=O)NCc2nnc3cc(-c4nc(C(C)C)no4)ccn23)cc1F | 9.7 | -22.2% | -15.4% | 7.08µM*
Cc1ccccc1CC(=O)N1CCCn2cc(-c3cccc(C#N)c3)nc21 | -10.3 | 11.8% | -10.9% | 22.4µM*
COc1ccccc1CNC(=O)C[C@@H]1CCNC[C@@H]1Cc1cc(C(C)(C)C)on1 | -3.7 | -5.7%[87.6 µM] | -19.7%[87.6 µM] | i
COc1ccc2c3c1C1COC(=O)N1CC3=CC(C)(C)CO2 (centres undefined) | 4.0 | . | . | .
COCCn1c(C)nnc1-c1cc(-c2ccnc(OC)c2)ccn1 | -1.5 | -0.6%[87.6 µM] | 3.4%[87.6 µM] | ?
O=C(CCCc1ccccc1)Nc1ccc(OC2CCNCC2)nc1 | 6.6 | 99.8% | 2.4% | 17.8µM*
C[S+](=O)([O-])c1ccc(-c2nccc3c(=O)cc(-c4ccncc4)oc23)cc1 | -4.6 | 20.7%[87.6 µM] | 2.5%[87.6 µM] | 31.6µM*
SMILES | IP6K1 inhibitor | SNCA expr inh | SNCA viab count | KDM5B inh
Cc1nc(CCNc2nc(-c3ccccn3)nc3c2c(C)nn3C)no1 | 0.7 | -8.1% | -11.8% | ?
O=C(c1ccco1)N1CCCC(c2nn[nH]n2)C1 (centres undefined) | -14.7 | -15.9% | 9.7% | 22.4µM*
CNC(=O)c1cc(-c2ccccc2O)cc2c1OCCN2Cc1cccnc1 | 2.9 | 26.1%[87.6 µM] | -13.5%[87.6 µM] | 31.6µM*
CC1(C(=O)N2CCC(c3ccccc3)CC2)CCc2cnc(N3CCOCC3)nc21 (centres undefined) | 4.0 | ? | -14.1%[87.6 µM] | 31.6µM*
Cc1cc2oc(=O)cc(CN(C)CCOc3ccccc3F)c2cc1Cl | . | . | . | i
Cc1coc2c1c(C)cc1oc(=O)c(CC(=O)NCCc3ccc(Cl)cc3)c(C)c12 | -6.8 | -4.8% | 0.9% | i

Screening results (PubChem)
